Experimental data published in PubChem BioAssay AID1159580 (chemical genetic matrix, 2015).
Several values for one entry are separate records, joined by “and”; a condition that tells them apart may be missing. Equal entries are not always repeated. Screen size: about 5,500 compounds; about 2,000 (36%) were called active. Not shown: some 18% with an inconclusive outcome. No stated cut-off is given here; in the data, active means normalized growth mostly below about 0.91 (no sharp cut-off); inconclusive means no clear call, values can overlap the other calls; inactive means mostly above about 0.92. The list shows a part of the results.

Assay: chemical genetic growth profiling, strain panel (AID 1159580);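 further: tested at 20 µM; growth read once vehicle control cultures reached saturation at 30 °C; 1 = growth at the plate median or of vehicle wells; lower values mean less growth of the strain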
Settings: growth OD
[1] = S. cerevisiae deletion strains, locus YBR229C, strain ROT2, hits give low values
[2] = S. cerevisiae deletion strains, locus YDL101C, strain DUN1, hits give low values
[3] = S. cerevisiae deletion strains, locus YDR150W, strain NUM1, hits give low values
[4] = S. cerevisiae deletion strains, locus YEL061C, strain CIN8, hits give low values
[5] = S. cerevisiae deletion strains, locus YGR078C, strain PAC10, hits give low values
[6] = S. cerevisiae deletion strains, locus YHR030C, strain SLT2, hits give low values
[7] = S. cerevisiae deletion strains, locus YJR043C, strain POL32, hits give low values
[8] = S. cerevisiae deletion strains, locus YLR039C, strain RIC1, hits give low values
[9] = S. cerevisiae deletion strains, locus YLR262C, strain YPT6, hits give low values
[10] = S. cerevisiae deletion strains, locus YMR307W, strain GAS1, hits give low values
[11] = S. cerevisiae deletion strains, locus YNL153C, strain GIM3, hits give low values
[12] = S. cerevisiae deletion strains, locus YPL241C, strain CIN2, hits give low values

Measured: normalized growth

CC(=O)Nc1ccc(OCC(O)CNC(C)C)cc1 (configuration not stated)
inactive: S. cerevisiae deletion strains, locus YBR021W, strain FUR4, hits give low values 1.01 | [1] 1 | S. cerevisiae deletion strains, locus YCL029C, strain bik1, hits give low values 0.995 | S. cerevisiae deletion strains, locus YDL035C, strain GPR1, hits give low values 1.01 | S. cerevisiae deletion strains, locus YDL074C, strain BRE1, hits give low values 1.02 | [2] 1.01 | S. cerevisiae deletion strains, locus YDL185W, strain tfp1, hits give low values 1.01 | S. cerevisiae deletion strains, locus YDL192W, strain arf1, hits give low values 1 | S. cerevisiae deletion strains, locus YDR101C, strain arx1, hits give low values 1.02 | [3] 1.01 | S. cerevisiae deletion strains, locus YDR162C, strain NBP2, hits give low values 1.01 | S. cerevisiae deletion strains, locus YDR318W, strain mcm21, hits give low values 1 | S. cerevisiae deletion strains, locus YDR388W, hits give low values 1 | S. cerevisiae deletion strains, locus YDR502C, strain sam2, hits give low values 0.99 | [4] 1.01 | S. cerevisiae deletion strains, locus YER110C, hits give low values 1 | S. cerevisiae deletion strains, locus YER155C, strain BEM2, hits give low values 1.01 | S. cerevisiae deletion strains, locus YER167W, strain BCK2, hits give low values 1.01 | S. cerevisiae deletion strains, locus YGL078C, strain dbp3, hits give low values 0.999 | S. cerevisiae deletion strains, locus YGL086W, strain mad1, hits give low values 1 | S. cerevisiae deletion strains, locus YGL248W, strain PDE1, hits give low values 1 | [5] 1.01 | S. cerevisiae deletion strains, locus YGR135W, strain pre9, hits give low values 0.996 | S. cerevisiae deletion strains, locus YGR229C, strain SMI1, hits give low values 1 | S. cerevisiae deletion strains, locus YGR252W, strain gcn5, hits give low values 0.975 | [6] 1.01 and 0.983 | S. cerevisiae deletion strains, locus YHR079C, strain IRE1 (second series), hits give low values 0.999 | S. cerevisiae deletion strains, locus YHR079C, strain IRE1, hits give low values 0.978 | S. cerevisiae deletion strains, locus YHR094C, strain hxt1, hits give low values 0.999 | S. cerevisiae deletion strains, locus YHR129C, strain ARP1, hits give low values 1.01 | S. cerevisiae deletion strains, locus YHR200W, strain rpn10, hits give low values 1.01 | S. cerevisiae deletion strains, locus YIL066C, strain RNR3, hits give low values 1.01 | S. cerevisiae deletion strains, locus YIL073C, strain SPO22, hits give low values 1.03 | S. cerevisiae deletion strains, locus YIL125W, strain kgd1, hits give low values 1 | S. cerevisiae deletion strains, locus YIR030C, strain dcg1, hits give low values 0.995 | S. cerevisiae deletion strains, locus YJL095W, strain BCK1, hits give low values 1.02 and 0.982 | S. cerevisiae deletion strains, locus YJL134W, strain LCB3, hits give low values 1.01 | S. cerevisiae deletion strains, locus YJL168C, strain set2, hits give low values 1 | S. cerevisiae deletion strains, locus YJL187C, strain SWE1 (second series), hits give low values 1.02 | [7] 1.01 | S. cerevisiae deletion strains, locus YJR066W, strain TOR1, hits give low values 0.965 | S. cerevisiae deletion strains, locus YKL009W, strain mrt4, hits give low values 0.991 | S. cerevisiae deletion strains, locus YKL068W, hits give low values 1 | S. cerevisiae deletion strains, locus YKL085W, strain MDH1 (second series), hits give low values 1.01 | S. cerevisiae deletion strains, locus YKL085W, strain MDH1, hits give low values 1.01 | S. cerevisiae deletion strains, locus YKR001C, strain vps1, hits give low values 1 | [8] 1.05 | S. cerevisiae deletion strains, locus YLR058C, strain SHM2, hits give low values 1.01 | S. cerevisiae deletion strains, locus YLR102C, strain apc9, hits give low values 0.996 | S. cerevisiae deletion strains, locus YLR113W, strain HOG1, hits give low values 1.01 | [9] 1.03 | S. cerevisiae deletion strains, locus YLR268W, strain sec22, hits give low values 0.998 | S. cerevisiae deletion strains, locus YLR330W, strain CHS5, hits give low values 1.01 | S. cerevisiae deletion strains, locus YLR342W, strain FKS1 (second series), hits give low values 1.02 | S. cerevisiae deletion strains, locus YLR371W, strain rom2, hits give low values 1.01 | S. cerevisiae deletion strains, locus YLR418C, strain cdc73, hits give low values 0.981 | S. cerevisiae deletion strains, locus YML016C, strain PPZ1, hits give low values 1.01 | S. cerevisiae deletion strains, locus YML032C, strain rad52, hits give low values 1.02 | S. cerevisiae deletion strains, locus YML124C, strain tub3, hits give low values 0.998 | S. cerevisiae deletion strains, locus YMR078C, strain ctf18, hits give low values 1 | S. cerevisiae deletion strains, locus YMR223W, strain ubp8, hits give low values 0.985 | [10] 0.965 | S. cerevisiae deletion strains, locus YNL067W, strain RPL9B, hits give low values 1.02 | S. cerevisiae deletion strains, locus YNL128W, strain TEP1, hits give low values 1.02 | [11] 1.02 | S. cerevisiae deletion strains, locus YNL183C, strain NPR1, hits give low values 0.938 | S. cerevisiae deletion strains, locus YNL233W, strain BNI4, hits give low values 1 | S. cerevisiae deletion strains, locus YNL250W, strain rad50, hits give low values 0.996 | S. cerevisiae deletion strains, locus YNL271C, strain bni1, hits give low values 0.992 | S. cerevisiae deletion strains, locus YNL298W, strain CLA4, hits give low values 1 | S. cerevisiae deletion strains, locus YNL307C, strain MCK1, hits give low values 1 | S. cerevisiae deletion strains, locus YNR052C, strain pop2, hits give low values 1.01 | S. cerevisiae deletion strains, locus YOL012C, strain htz1 0.693 | S. cerevisiae deletion strains, locus YOL147C, strain pex11, hits give low values 0.999 | S. cerevisiae deletion strains, locus YOR061W, strain CKA2, hits give low values 1.01 | S. cerevisiae deletion strains, locus YOR069W, strain VPS5, hits give low values 1.01 | S. cerevisiae deletion strains, locus YOR136W, strain idh2, hits give low values 0.999 | S. cerevisiae deletion strains, locus YOR144C, strain elg1, hits give low values 0.998 | S. cerevisiae deletion strains, locus YOR184W, strain ser1, hits give low values 1.01 | S. cerevisiae deletion strains, locus YOR231W, strain MKK1, hits give low values 0.965 | S. cerevisiae deletion strains, locus YOR316C, strain cot1, hits give low values 0.997 | [12] 1.01 | S. cerevisiae deletion strains, locus YPL256C, strain CLN2, hits give low values 0.973 | S. cerevisiae deletion strains, locus YPR119W, strain clb2, hits give low values 1 | S. cerevisiae deletion strains, locus YPR141C, strain kar3, hits give low values 0.985 | S. cerevisiae deletion strains, locus YPR163C, strain tif3, hits give low values 1.01 | S. cerevisiae deletion strains, locus YPR167C, strain met16, hits give low values 1 | S. cerevisiae deletion strains, strain wtn01, hits give low values 0.979 | S. cerevisiae strains, strain wild type, hits give low values 1.01

COc1ccc(NC(=O)C(C)c2ccc(CC(C)C)cc2)cc1 (configuration not stated)
inactive: S. cerevisiae deletion strains, locus YAL013W, strain DEP1, hits give low values 0.976 | [2] 0.956 | S. cerevisiae deletion strains, locus YDL134C, strain PPH21, hits give low values 0.965 | [3] 0.91 | [4] 0.943 | [6] 0.916 | S. cerevisiae deletion strains, locus YLR058C, strain SHM2 (second series), hits give low values 0.974 | S. cerevisiae deletion strains, locus YLR085C, strain ARP6, hits give low values 0.878 | S. cerevisiae deletion strains, locus YML094W, strain GIM5, hits give low values 0.903 | S. cerevisiae deletion strains, locus YMR263W, strain SAP30, hits give low values 0.963 | [10] 0.774 | [11] 0.932 | S. cerevisiae deletion strains, locus YNL298W, strain CLA4 (second series), hits give low values 0.937 | S. cerevisiae deletion strains, locus YNL322C, strain KRE1, hits give low values 0.967 | S. cerevisiae deletion strains, locus YPL055C, strain LGE1, hits give low values 0.838 | S. cerevisiae deletion strains, locus YPR135W, strain CTF4, hits give low values 0.855
active: [1] 0.897 | S. cerevisiae deletion strains, locus YCL061C, strain MRC1, hits give low values 0.848 | [5] 0.886 | S. cerevisiae deletion strains, locus YHR087W, strain rtc3, hits give low values 0.824 | [7] 0.907 | S. cerevisiae deletion strains, locus YJR075W, strain HOC1, hits give low values 0.804 | S. cerevisiae deletion strains, locus YKL190W, strain CNB1, hits give low values 0.914 | [8] 0.527 | [9] 0.46 | S. cerevisiae deletion strains, locus YMR219W, strain ESC1, hits give low values 0.94 | S. cerevisiae deletion strains, locus YNR030W, strain Alg12, hits give low values 0.872 | [12] 0.858
